Source: PubChem BioAssay AID2685 (National Center for Advancing Translational Sciences (NCATS), 2010)
Several values for one entry are separate records, joined by “and”; a condition that tells them apart may be missing. Equal entries are not always repeated. The campaign covered roughly 320,000 compounds. About 2,100 (0.66%) were called active. Another 53% or so got no clear call; they are omitted. Calls follow the shape of the dose curve; as a rule, active = well fitted inhibition curve with a large enough effect in the signal ratio, with a control signal flat (not every such curve was filed as active); inconclusive = small, poorly fitted or top-dose-only effect, or effect the other way, or a change in a side signal; inactive = flat fitted curve, though single readings scatter; the % refers to the signal ratio. Many of the other results were omitted from the sample, so actives are more common in it than they were.

experiment: qHTS Assay for Lipid Storage Modulators in Drosophila S3 Cells; settings: BODIPY lipid droplet fluorescence, 18-24 h, cells fed with added oleic acid; cell number change: measured here: cell count max response; series mostly up to 46.1 µM; lipid storage change, negative = inhibition: at the top concentration;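 as to cell number change: cells counted by Cell Tracker Red CMTPX staining in the red channel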; as to lipid storage change, negative = inhibition: % is scaled to controls: 0 for no effect and ±100 for the full control effect
Outline: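 Laser-scanning cytometry quantifies lipid droplet accumulation (500–530 nm total intensity; droplet/cell object ratio) in oleic acid-fed (400 uM added) Drosophila S3 cells treated with a concentration series. 20 uM Triacsin C defined 100% inhibition.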
Potency is read from the fitted curve at half-maximal effect.

| SMILES | lipid storage change, negative = inhibition | cell number change | Potency | outcome |
| --- | --- | --- | --- | --- |
| CC(C)(C)OC(=O)N1CCC[C@H]1c1nnc(SCc2ccccc2)o1 | 7.68% (inactive) | 10.4% |  |  |
| Cc1c(CNC(=O)C2CC2)c(-n2cccc2)n(Cc2ccccc2)c1C | 12.7% (inactive) | 18.9% |  |  |
| CN(CC(=O)Nc1ccccc1F)S(=O)(=O)c1ccc2c(c1)n(C)c(=O)c(=O)n2C |  | 1.35% |  | inactive |
| COc1ccc(Nc2ccc([N+](=O)[O-])cn2)cc1 | 19.4% (inactive) | 13.2% |  |  |
| O=C(COC(=O)/C=C/c1cccc(F)c1)Nc1ncccn1 | -1.2% (inactive) | -0.367% |  |  |
| O=C(Nc1ccc(C(=O)Oc2ccccc2)c(O)c1)c1ccccc1 | -0.0459% (inactive) | -6.44% |  |  |
| COc1cccc(N2C(N)=NC(N)=NC2(C)C)c1 | -15.5% (inactive) | -1.01% |  |  |
| Cc1ccc(CN2CCN(Cc3c[nH]c4ccccc34)CC2CCO)o1 (stereo unspecified) | -12.5% (inactive) | 12.4% |  |  |
| CN(C)CCCCOc1ccccc1-c1ccccc1 | -7.9% (inactive) | -4.23% |  |  |
| Cc1ccc(-c2nc(CSc3nc4ccccc4c(=O)n3C)cs2)cc1 | -7.82% (inactive) | 13.2% |  |  |
| CCCCC(CC)C(=O)Oc1ccc(O)c(C(C)(C)C)c1 (stereo unspecified) |  | -29.2% | 25.9 µM (active) |  |
| O=C(CS(=O)(=O)c1ccccc1)Nc1nnc(-c2cccs2)o1 | -5.63% (inactive) | 3.1% |  |  |
| Cc1ccc(C(NC(=O)N2CC(C)OC(C)C2)C(Cl)Cl)cc1F (stereo unspecified) | -10.8% (inactive) | -1.54% |  |  |
| CCCCS(=O)(=O)N1CCCC(C(=O)NCCc2ccccc2)C1 (stereo unspecified) | -13.4% (inactive) | -7.87% |  |  |
| CC(NS(=O)(=O)c1ccc(CCC(=O)NCc2cccnc2)cc1)c1ccccc1 (stereo unspecified) | 0.909% (inactive) | -3.81% |  |  |
| Cc1nn(-c2ccccc2)c2[nH]c(=O)c(CNCCN3CCOCC3)cc12 |  | -6.25% | 23.1 µM (active) |  |
| CCCCc1nnc(NC(=O)CSc2nc(O)c(-c3ccccc3)c(=O)[nH]2)s1 | -3.64% (inactive) | -17.7% |  |  |
| CCC(C)Sc1ccc(-c2nc3ccc(C)cn3c2NC2CCCCC2)cc1 (stereo unspecified) | 15.5% (inactive) | -1.01% |  |  |
| CCOC(=O)C(NC(=O)c1ccc(F)cc1)(Nc1sc2c(c1C(N)=O)CCC2)C(F)(F)F (stereo unspecified) | 7.93% (inactive) | -0.472% |  |  |
| COc1ccc(NC(=O)CN2CCN(CC(=O)Nc3ccc(F)cc3)CC2)c(OC)c1 |  | 21.1% | 18.4 µM (active) |  |

| SMILES | lipid storage change, negative = inhibition | cell number change | Potency | outcome |
| --- | --- | --- | --- | --- |
| COc1ccc(NC2CCCN(C(=O)CCN3CCCC3=O)C2)cc1 (stereo unspecified) | 8.07% (inactive) | 24.3% |  |  |
| CC(C)N1C(=O)N(c2ccccc2)C(C)(O)CC1(C)C (stereo unspecified) | 7.15% (inactive) |  |  |  |
| O=C(c1ccccc1)c1cccn1CC(=O)N1CCCCCC1 | 2.14% (inactive) | 10.2% |  |  |
| CC(C)=C1C2CCC1C(C(=O)Nc1cc(C)cc(C)c1)C2C(=O)O (stereo unspecified) | 20.7% (inactive) | 13.2% |  |  |
| Cc1c2ccccc2nc2c(F)c(N(C)C)c(F)c(F)c12 |  | -4.76% |  | inactive |
| CCN(CC)c1ccc(C2NC(=O)NC(C)=C2C(=O)Nc2ccccc2)cc1 (stereo unspecified) |  | -25.6% | 1.64 µM (active) |  |
| Cn1c(SCC(N)=O)nnc1-c1ccc(C(C)(C)C)cc1 | -7.75% (inactive) | -9.51% |  |  |
| O=C1ON=C(c2ccccc2)/C1=C/c1cccnc1 | -24.6% (inactive) | 4.4% |  |  |
| c1ccc(Cc2cc[n+](Cc3ccccn3)cc2)cc1 | 4.93% (inactive) | 3.79% |  |  |
| COc1cc2c(cc1OC)C(c1cccc(Cl)c1Cl)CC(=O)N2 (stereo unspecified) | -8.05% (inactive) | -12.7% |  |  |
| CC(C)(C)NC(=O)CCc1nnc(Cc2c[nH]c3ccccc23)o1 |  | -0.239% |  | inactive |
| CCN1CCN(Cc2ccc(NC(=O)c3ccc(C)c(NC(=O)c4ccnnc4)c3)cc2C(F)(F)F)CC1 |  |  |  | inactive |
| O=C1C=C(NCCN2CCOCC2)C(=O)c2cnccc21 |  | -9.98% | 11.6 µM (active) |  |
| Cc1cc(C)cc(NC(=O)/C=C/c2ccc([N+](=O)[O-])s2)c1 | -0.708% (inactive) | -13.6% |  |  |
| CCN(CC)C(c1ccc(F)cc1)c1nnnn1CC1CCCO1 (stereo unspecified) |  | 4.03% | 18.4 µM (active) |  |
| Cc1ccc(S(=O)(=O)NCC(=O)OCc2cc(=O)oc3c(C)c(C)ccc23)cc1C |  | 11.5% |  | inactive |
| Cc1ccc(-n2ncc(C(=O)NC3CC3)c2C2CCN(C(=O)OC(C)(C)C)CC2)cc1 | -3.19% (inactive) | -12.2% |  |  |
| O=C(NCCS(=O)(=O)N1CCN(c2ccccc2)CC1)c1ccc(Br)o1 | 10.4% [at 0.0737 µM] (inactive) |  |  |  |
| CC(C(=O)Nc1ccccc1)N1CCN(C(=O)c2ccco2)CC1 (stereo unspecified) | 19% (inactive) | 13.4% |  |  |
| Cc1ccc(Cn2nc(C)c(NC(=O)CCCn3nc([N+](=O)[O-])c(Cl)c3C)c2C)cc1 |  | -28.1% | 8.2 µM (active) |  |

| SMILES | lipid storage change, negative = inhibition | cell number change | Potency | outcome |
| --- | --- | --- | --- | --- |
| COC(=O)c1c(NC(=O)CCl)sc(C(=O)N2CCOCC2)c1C |  | -18.1% | 0.651 µM (active) |  |
| CCOC(=O)N1CCN(C(=O)c2ccc(Cn3c(=S)[nH]c4cc(OCC)c(OCC)cc4c3=O)cc2)CC1 | 7.39% (inactive) |  |  |  |
| Nn1cc(-c2ccccc2)nc1SCC(=O)NCC(F)(F)F | 14.4% (inactive) |  |  |  |
| CCCN(C(=O)/C=C/c1nc2ccccc2s1)C1CCS(=O)(=O)C1 (stereo unspecified) | -2.18% (inactive) | 10.5% |  |  |
| CCCN1CCc2c(sc(NC(=O)c3ccc(S(=O)(=O)N4CCN(C(=O)OCC)CC4)cc3)c2C(N)=O)C1 | -19.6% (inactive) | -7.97% |  |  |
| CNC(=S)NNC(=O)c1ccc(=O)n(Cc2ccc(Cl)cc2Cl)c1 | 14.6% [at 9.22 µM] (inactive) | -1.09% |  |  |
| COc1ccccc1CNN | -3.56% (inactive) | -17.3% |  |  |
| O=C(CN1CCNC(=O)C1)NCCc1ccc(Cl)cc1Cl | -25.2% (inactive) | -23.8% |  |  |
| CCN(C(=O)COC(=O)CCOc1ccccc1)c1c(N)n(Cc2ccccc2)c(=O)[nH]c1=O | 6.7% (inactive) | 3.61% |  |  |
| CCc1nn(CC(=O)NCCCN(CC)CC)c(=O)c2cc3sc(C)cc3n12 | 11% (inactive) | 7.9% |  |  |
| O=C1c2ccccc2C(=O)C1c1ccc(Cl)cc1 | -1.63% (inactive) | -2.4% |  |  |
| CC(C)C(OC(=O)c1ccco1)C(=O)NC1CCCCC1 (stereo unspecified) | 4.26% (inactive) | 10.7% |  |  |
| CC1=[N+](CC(=O)NC(C)(C)C)CCc2ccccc21 | -0.327% (inactive) | -0.377% |  |  |
| O=C1/C(=C/c2ccccc2F)SC(=S)N1CC(=O)N1CCCCC1c1cccnc1 (stereo unspecified) |  | -0.951% | 7.31 µM (active) |  |
| CC(C)Cn1c(CCCNC(=O)c2ccco2)nc2ccccc21 |  |  |  | inactive |
| CCOc1c2c(nc3ccc(Cl)cc13)CCC2 | 6.62% (inactive) | 8.32% |  |  |
| COc1ccccc1CNCC(c1ccccc1)c1ccccc1 |  | -20% | 1.46 µM (active) |  |
| COc1cc(/C=C2/C(=O)N(c3ccc(Br)cc3)N=C2C)cc([N+](=O)[O-])c1O |  |  |  | inactive |
| COC(=O)C1=C(C)N(Cc2ccccc2)C(=NCc2cccc(Cl)c2)N[C@H]1c1ccccc1 |  | -18.9% and 6.44% | inactive |  |
